# Values joined by “and” are separate entries in the source; they are usually repeats but may differ in a detail not shown here. Equal entries are not always repeated. Results filed as inconclusive are left out. Where a call stands in place of a potency, no number is given. A structure can be active in one record and inactive in another. Active and inactive are the calls of the source. Calls come from the whole dose curve; as a rule, active = well fitted curve in the direction sought with a large enough effect in the repeat runs; inconclusive = weak or mixed curves; inactive = no such curve, though single readings can be large; an effect the other way counts as inactive or inconclusive.
# Columns and labels:
# [1] = qHTS RealTime-Glo MT Cell Viability Assay in HEK293 cells - 40 hour (AID 1224874); conditions: RealTime-Glo luminescence; max response: stronger effect = lower value; note: nearly all actives have a fitted effect of over 50% in size
# Summary of the method: (§1)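 Tox21 screen in HEK293 using RealTime-Glo MT chemistry, with cells and reagent co-dispensed. Luminescence proportional to viable cell number was captured at intervals during 40 h compound exposure at 37 C.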
# [2] = A CellTox Green Cytotoxicity Assay to monitor cytotoxicity in HEK293 cells - 24 hour (AID 1224875); note: series mostly up to about 77 µM; nearly all actives have a fitted effect of over 45% in size
# Summary of the method: (§2)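 Seeding of HEK293 cells together with cytotoxicity dye preceded a 5 h incubation at 37 C/5% CO2. Test compounds in DMSO were then added and fluorescence monitored across 40 h.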
# [3] = A CellTox Green Cytotoxicity Assay to monitor cytotoxicity in HepG2 cells - 16 hour (AID 1224876); note: nearly all actives have a fitted effect of over 45% in size; note: potency is the fitted concentration of half-maximal effect
# Summary of the method: (§3)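 Nonlytic assay: viable cells exclude the dye, so fluorescence scales with cell death. HepG2 at 600 cells/well, compounds added after 5 h, signal read across 40 h.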
# [4] = qHTS RealTime-Glo MT Cell Viability Assay in HepG2 cells - 32 hour (AID 1224877); note: nearly all actives have a fitted effect of over 55% in size
# Summary of the method: (§4)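 Compound treatment began 5 h after plating HepG2 cells (600/well) with NanoLuc luciferase and prosubstrate. Plates stayed at 37 C for 40 h; luminescence was captured at six time points, 0 h through 40 h.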
# [5] = A CellTox Green Cytotoxicity Assay to monitor cytotoxicity in HepG2 cells - 24 hour (AID 1224878); note: nearly all actives have a fitted effect of over 45% in size; note: potency is the fitted concentration of half-maximal effect
# Summary of the method: as §3
# [6] = A CellTox Green Cytotoxicity Assay to monitor cytotoxicity in HepG2 cells - 40 hour (AID 1224879); note: nearly all actives have a fitted effect of over 40% in size; note: potency is the fitted concentration of half-maximal effect
# Summary of the method: as §3
# [7] = A CellTox Green Cytotoxicity Assay to monitor cytotoxicity in HEK293 cells - 32 hour (AID 1224881); note: nearly all actives have a fitted effect of over 40% in size; note: potency is the fitted concentration of half-maximal effect
# Summary of the method: as §2
# [8] = A CellTox Green Cytotoxicity Assay to monitor cytotoxicity in HepG2 cells - 0 hour (AID 1224882); note: nearly all actives have a fitted effect of over 35% in size; note: potency is the fitted concentration of half-maximal effect
# Summary of the method: as §3
# [9] = A CellTox Green Cytotoxicity Assay to monitor cytotoxicity in HepG2 cells - 32 hour (AID 1224883); note: nearly all actives have a fitted effect of over 50% in size
# Summary of the method: as §3
# [10] = A CellTox Green Cytotoxicity Assay to monitor cytotoxicity in HEK293 cells - 8 hour (AID 1224884); note: nearly all actives have a fitted effect of over 35% in size; note: potency is the fitted concentration of half-maximal effect
# Summary of the method: as §2
# [11] = qHTS RealTime-Glo MT Cell Viability Assay in HEK293 cells - 24 hour (AID 1224886); note: top concentration of the series differs between compounds; nearly all actives have a fitted effect of over 50% in size
# Summary of the method: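 Quantitative high-throughput screen of the Tox21 10K library in HEK293: cells and RealTime-Glo reagents plated together, compound added at 5 h, luminescence monitored through 40 h at 37 C.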
# [12] = qHTS RealTime-Glo MT Cell Viability Assay in HEK293 cells - 8 hour (AID 1224887); note: top concentration of the series differs between compounds; nearly all actives have a fitted effect of over 50% in size
# Summary of the method: as §1
# [13] = A CellTox Green Cytotoxicity Assay to monitor cytotoxicity in HEK293 cells - 16 hour (AID 1224888); note: nearly all actives have a fitted effect of over 35% in size
# Summary of the method: as §2
# [14] = qHTS RealTime-Glo MT Cell Viability Assay in HepG2 cells - 0 hour (AID 1224889); note: nearly all actives have a fitted effect of over 50% in size
# Summary of the method: as §4
# [15] = A CellTox Green Cytotoxicity Assay to monitor cytotoxicity in HepG2 cells - 8 hour (AID 1224890); note: nearly all actives have a fitted effect of over 45% in size; note: potency is the fitted concentration of half-maximal effect
# Summary of the method: as §3
# [16] = qHTS assay to identify small molecule antagonists of the estrogen receptor alpha (ER-alpha) signaling pathway using the BG1 cell line in the presence of 0.1 nM 17-beta-estradiol - cell viability counter screen (AID 1259241); note: nearly all actives have a fitted effect of over 40% in size
# Summary of the method: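 VM7Luc4E2 cells (endogenous full-length ER-alpha, 4xERE-luciferase), cultured 5 days in charcoal-stripped serum, exposed to compounds with 0.1 nM 17beta-estradiol (final) for 22 hr at 37C. Viability read in same wells as live-cell protease fluorescence after 30 min.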
# [17] = qHTS assay to identify small molecule antagonists of the androgen receptor (AR) signaling pathway using the MDA cell line in the presence of 0.5 nM R1881 - cell viability counter screen (AID 1259242); note: nearly all actives have a fitted effect of over 45% in size
# Summary of the method: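 R1881 at 0.5 nM final stimulated MDA-kb2 cells during 16 hr compound treatment at 37C. Cytotoxicity read: CellTiter-Fluor fluorescence after 30 min.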
# [18] = qHTS RealTime-Glo MT Cell Viability Assay in HEK293 cells - 0 hour (AID 1224880)
# Summary of the method: as §1
# [19] = qHTS RealTime-Glo MT Cell Viability Assay in HepG2 cells - 16 hour (AID 1224885); note: nearly all actives have a fitted effect of over 50% in size
# Summary of the method: as §4
# [20] = target: Androgen receptor (Homo sapiens) (UniProt P10275); experiment: qHTS assay to identify small molecule antagonists of the androgen receptor (AR) signaling pathway using the MDA cell line in the presence of 0.5 nM R1881 (AID 1259243); note: nearly all actives have a fitted effect of over 50% in size
# Androgen receptor (Homo sapiens), sequence (P10275 whole entry, looked up): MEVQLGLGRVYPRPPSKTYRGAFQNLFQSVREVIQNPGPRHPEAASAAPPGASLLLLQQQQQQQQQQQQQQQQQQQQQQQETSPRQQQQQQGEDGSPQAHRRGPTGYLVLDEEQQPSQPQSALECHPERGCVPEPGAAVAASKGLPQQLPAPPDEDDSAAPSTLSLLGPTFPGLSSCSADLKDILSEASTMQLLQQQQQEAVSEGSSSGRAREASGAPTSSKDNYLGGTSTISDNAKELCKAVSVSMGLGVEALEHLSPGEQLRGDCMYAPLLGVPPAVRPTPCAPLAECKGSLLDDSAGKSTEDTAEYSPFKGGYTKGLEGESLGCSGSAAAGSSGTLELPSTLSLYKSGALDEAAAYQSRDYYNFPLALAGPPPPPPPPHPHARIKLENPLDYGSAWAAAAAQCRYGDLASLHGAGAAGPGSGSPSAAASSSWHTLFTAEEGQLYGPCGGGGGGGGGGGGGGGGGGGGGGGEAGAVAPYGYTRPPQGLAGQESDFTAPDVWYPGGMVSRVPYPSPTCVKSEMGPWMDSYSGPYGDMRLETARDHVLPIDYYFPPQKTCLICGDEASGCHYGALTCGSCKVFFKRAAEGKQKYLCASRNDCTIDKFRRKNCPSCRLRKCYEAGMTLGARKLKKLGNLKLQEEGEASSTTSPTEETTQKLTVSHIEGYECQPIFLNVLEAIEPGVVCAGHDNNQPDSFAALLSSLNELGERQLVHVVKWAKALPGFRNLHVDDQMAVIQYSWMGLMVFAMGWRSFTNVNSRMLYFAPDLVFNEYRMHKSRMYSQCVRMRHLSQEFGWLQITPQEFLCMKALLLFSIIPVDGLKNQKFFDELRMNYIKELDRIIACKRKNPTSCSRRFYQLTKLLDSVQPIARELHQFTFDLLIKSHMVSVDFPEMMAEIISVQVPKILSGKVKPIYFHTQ
# Summary of the method: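 We exposed MDA-kb2 cells to compounds under 0.5 nM R1881 stimulation for 16 hr at 37C and quantified MMTV-driven luciferase by luminescence.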
smiles,measurement,setting,value
C=CC(N)=O,max response,[1],0.5% (inactive) and -10.4% (inactive)
same,Potency,[2],inactive
same,Potency,[3],inactive
same,outcome,[4],inactive
same,Potency,[5],inactive
same,Potency,[6],inactive
same,Potency,[7],inactive
same,Potency,[8],inactive
same,Potency,[9],inactive
same,Potency,[10],inactive
same,Potency,[11],inactive
same,outcome,[12],inactive
same,Potency,[13],inactive
same,outcome,[14],inactive
same,Potency,[15],inactive
same,Potency,[16],inactive
same,outcome,[17],inactive
CN(C)[C@@H]1C(=O)C(C(N)=O)=C(O)[C@@]2(O)C(=O)C3=C(O)c4c(O)cccc4[C@@](C)(O)[C@H]3C[C@@H]12,max response,[1],8.71% (inactive) and 13.3% (inactive) and -4.27% (inactive)
same,Potency,[2],inactive
same,Potency,[3],inactive
same,outcome,[4],inactive
same,Potency,[5],inactive
same,Potency,[6],inactive
same,Potency,[7],inactive
same,Potency,[8],inactive
same,Potency,[10],inactive
same,Potency,[11],inactive
same,outcome,[12],inactive
same,Potency,[13],inactive
same,outcome,[14],inactive
same,Potency,[15],inactive
same,Potency,[16],inactive
same,outcome,[17],inactive
C=C(C)CCl,max response,[1],0.792% (inactive) and 2.61% (inactive)
same,Potency,[2],inactive
same,Potency,[3],inactive
same,Potency,[5],inactive
same,Potency,[6],inactive
same,outcome,[18],inactive
same,Potency,[7],inactive
same,Potency,[8],inactive
same,Potency,[9],inactive
same,Potency,[10],inactive
same,outcome,[19],inactive
same,"activity change, negative = cytotoxicity",[11],6.36% [at 6.97 µM] (inactive)
same,outcome,[12],inactive
same,Potency,[13],inactive
same,outcome,[14],inactive
same,Potency,[15],inactive
same,Potency,[16],inactive
same,outcome,[17],inactive
same,Potency,[20],inactive
CC1OC(C)OC(C)O1 (configuration not stated),max response,[1],8.31% (inactive) and 5.6% (inactive)
same,Potency,[2],inactive
same,Potency,[3],inactive
same,outcome,[4],inactive
same,Potency,[5],inactive
same,Potency,[6],inactive
same,Potency,[7],inactive
same,Potency,[8],inactive
same,Potency,[10],inactive
same,outcome,[19],inactive
same,Potency,[11],inactive
same,outcome,[12],inactive
same,Potency,[13],inactive
same,outcome,[14],inactive
same,Potency,[16],inactive
same,outcome,[17],inactive
COC(=O)NC(=S)Nc1ccccc1NC(=S)NC(=O)OC,Potency,[2],inactive
same,Potency,[3],inactive
same,Potency,[5],inactive
same,Potency,[6],inactive
same,outcome,[18],inactive
same,Potency,[7],inactive
same,Potency,[8],inactive
same,Potency,[9],inactive
same,Potency,[10],inactive
same,Potency,[11],inactive
same,outcome,[12],inactive
same,Potency,[13],inactive
same,outcome,[14],inactive
same,Potency,[15],inactive
same,Potency,[16],inactive
same,outcome,[17],inactive
CCCCN(CCCC)SN(C)C(=O)Oc1cccc2c1OC(C)(C)C2,max response,[1],-26.5% (inactive)
same,Potency,[2],inactive
same,Potency,[3],inactive
same,Potency,[5],inactive
same,Potency,[6],inactive
same,outcome,[18],inactive
same,Potency,[7],inactive
same,Potency,[8],inactive
same,Potency,[10],inactive
same,outcome,[19],inactive
same,Potency,[13],inactive
same,outcome,[14],inactive
same,Potency,[15],inactive
same,Potency,[16],inactive
same,outcome,[17],inactive
CCNc1nc(NC(C)C)nc(SC)n1,max response,[1],-1.45% (inactive)
same,Potency,[2],inactive
same,Potency,[3],inactive
same,Potency,[5],inactive
same,Potency,[6],inactive
same,Potency,[7],inactive
same,Potency,[8],inactive
same,Potency,[10],inactive
same,Potency,[11],inactive
same,outcome,[12],inactive
same,Potency,[13],inactive
same,outcome,[14],inactive
same,Potency,[15],inactive
same,Potency,[16],inactive
same,outcome,[17],inactive
same,Potency,[20],inactive
OC(O)C(Cl)(Cl)Cl,max response,[1],-9.37% (inactive) and 5.84% (inactive)
same,Potency,[2],inactive
same,Potency,[3],inactive
same,Potency,[5],inactive
same,Potency,[6],inactive
same,Potency,[7],inactive
same,Potency,[8],inactive
same,Potency,[9],inactive
same,Potency,[10],inactive
same,outcome,[19],inactive
same,Potency,[11],inactive
same,outcome,[12],inactive
same,outcome,[14],inactive
same,Potency,[15],inactive
same,Potency,[16],inactive
same,outcome,[17],inactive
CC1C=[C-]C=C1.[C-]#[O+].[C-]#[O+].[C-]#[O+].[Mn],max response,[1],5.97% (inactive) and 3.98% (inactive)
same,Potency,[2],inactive
same,Potency,[3],inactive
same,Potency,[5],inactive
same,Potency,[6],inactive
same,outcome,[18],inactive
same,Potency,[7],inactive
same,Potency,[8],inactive
same,Potency,[9],inactive
same,Potency,[10],inactive
same,Potency,[11],inactive
same,outcome,[12],inactive
same,outcome,[14],inactive
same,Potency,[16],inactive
same,outcome,[17],inactive
CCCCCOC(=O)c1ccccc1C(=O)OCCCCC,max response,[1],-11.1% (inactive) and -2.4% (inactive)
same,Potency,[2],inactive
same,Potency,[3],inactive
same,Potency,[5],inactive
same,Potency,[6],inactive
same,Potency,[7],inactive
same,Potency,[8],inactive
same,Potency,[9],inactive
same,Potency,[10],inactive
same,Potency,[11],inactive
same,outcome,[12],inactive
same,Potency,[13],inactive
same,outcome,[14],inactive
same,Potency,[15],inactive
same,Potency,[16],inactive
same,outcome,[17],inactive
CC(Oc1ccc(Cl)cc1Cl)C(=O)O (configuration not stated),max response,[1],-2.47% (inactive)
same,Potency,[2],inactive
same,Potency,[3],inactive
same,Potency,[5],inactive
same,Potency,[6],inactive
same,Potency,[7],inactive
same,Potency,[8],inactive
same,Potency,[10],inactive
same,outcome,[19],inactive
same,Potency,[11],inactive
same,outcome,[12],inactive
same,Potency,[13],inactive
same,outcome,[14],inactive
same,Potency,[16],inactive
same,outcome,[17],inactive
CCC(C)(CC)c1cc(NC(=O)c2c(OC)cccc2OC)on1,Potency,[2],inactive
same,Potency,[3],inactive
same,Potency,[5],inactive
same,Potency,[6],inactive
same,Potency,[7],inactive
same,Potency,[8],inactive
same,Potency,[9],inactive
same,Potency,[10],inactive
same,Potency,[11],inactive
same,outcome,[12],inactive
same,Potency,[13],inactive
same,outcome,[14],inactive
same,Potency,[15],inactive
same,Potency,[16],inactive
same,outcome,[17],inactive
C1CN2CCN1CC2,max response,[1],1.08% (inactive) and 21.8% (inactive)
same,Potency,[3],inactive and 21.9 µM (active)
same,outcome,[4],inactive
same,Potency,[5],inactive and 21.9 µM (active)
same,Potency,[6],inactive and 21.9 µM (active)
same,outcome,[18],inactive
same,Potency,[7],inactive and 21.9 µM (active)
same,Potency,[8],inactive and 21.9 µM (active)
same,Potency,[10],inactive and 21.9 µM (active)
same,Potency,[11],inactive
same,outcome,[12],inactive
same,outcome,[14],inactive
same,Potency,[15],inactive and 24.5 µM (active)
same,Potency,[16],inactive
same,outcome,[17],inactive
